In PMC11062922 (Nature Chemical Biology, 2023) one finds potency estimated from few doses and IC50 data, which are given here for eleven compounds.

One test has as its system PRKD1. Also on record: species or system human, MV4-11 + K-562 + COLO205 + SK-N-BE2 + OVCAR-8. The settings on record: read-out: apparent Kd, n = 1.
Another test relates to CAMK2G. Also noted: species or system human, MV4-11 + K-562 + COLO205 + SK-N-BE2 + OVCAR-8. The conditions noted are these: read-out: apparent Kd, compound concentrations: 100 nM and 1000 nM (sheet 'Samples'), n = 1.
In the next test the test system is CDK12. Also on record: species or system human, MV4-11 + K-562 + COLO205 + SK-N-BE2 + OVCAR-8. The conditions noted are these: read-out: apparent Kd; compound concentrations: 100 nM and 1000 nM (sheet 'Samples'), CATDS: 3.82162717704907E-3; n = 1.
The next test has as its system EPHA7. Also noted: species or system human, MV4-11 + K-562 + COLO205 + SK-N-BE2 + OVCAR-8. The conditions noted are these: read-out: apparent Kd, compound concentrations: 100 nM and 1000 nM (sheet 'Samples'), n = 1.
Another test deals with ERN2. Also on record: species or system human, MV4-11 + K-562 + COLO205 + SK-N-BE2 + OVCAR-8. The conditions noted are these: read-out: apparent Kd, n = 1.
The subject of another test is FES. Also on record: species or system human, MV4-11 + K-562 + COLO205 + SK-N-BE2 + OVCAR-8. The settings on record: read-out: apparent Kd, compound concentrations: 100 nM and 1000 nM (sheet 'Samples'), n = 1.
In a further test the test system is MAP3K1. Also on record: species or system human, MV4-11 + K-562 + COLO205 + SK-N-BE2 + OVCAR-8. The settings on record: read-out: apparent Kd; compound concentrations: 100 nM and 1000 nM (sheet 'Samples'), CATDS: 4.4631882369260602E-3; n = 1.
In another test the test system is MAP3K4. Also on record: species or system human, MV4-11 + K-562 + COLO205 + SK-N-BE2 + OVCAR-8. The settings on record: read-out: apparent Kd, n = 1.
For another test, the system named is MDN1. Also noted: species or system human, MV4-11 + K-562 + COLO205 + SK-N-BE2 + OVCAR-8. The settings on record: read-out: apparent Kd; compound concentrations: 100 nM and 1000 nM (sheet 'Samples'), CATDS: 5.0398543071368297E-3; n = 1.
Another test deals with NEK1. Also noted: species or system human, MV4-11 + K-562 + COLO205 + SK-N-BE2 + OVCAR-8. The settings on record: read-out: apparent Kd, compound concentrations: 100 nM and 1000 nM (sheet 'Samples'), n = 1.
Another test has as its system PYGL. Also on record: species or system human, MV4-11 + K-562 + COLO205 + SK-N-BE2 + OVCAR-8. The settings on record: read-out: apparent Kd; compound concentrations: 100 nM and 1000 nM (sheet 'Samples'), CATDS: 4.6532954394714601E-3; n = 1.
Another test concerns RIPK3. Also on record: species or system human, MV4-11 + K-562 + COLO205 + SK-N-BE2 + OVCAR-8. The settings on record: read-out: apparent Kd, n = 1.
A further test deals with GRK6. Also noted: species or system human, MV4-11 + K-562 + COLO205 + SK-N-BE2 + OVCAR-8. The settings on record: read-out: apparent Kd; compound concentrations: 100 nM and 1000 nM (sheet 'Samples'), CATDS: 6.7200037487984698E-3; n = 1.
For another test, the system named is CSNK2A1. The settings on record: hek293t cells.
For another test, the system named is CSNK2A2. The conditions noted are these: hek293t cells.
A further test concerns PLK1. Also on record: species or system human, MV4-11 + K-562 + COLO205 + SK-N-BE2 + OVCAR-8. The settings on record: read-out: apparent Kd; compound concentrations: 100 nM and 1000 nM (sheet 'Samples'), CATDS: 1.2041031249847799E-2; n = 1.
[1] abbreviates: compound concentrations:100 nM and 1000 nM (sheet 'Samples').

Read-outs that look alike come from different tables or passages of the source.

Take `O=C1NC(=O)C(N2CCc3ccccc32)=C1c1ccccc1Cl` [SB-373598]: the potency estimated from few doses in the test on PRKD1 (setting [1]) was 1580 nM.

On to `Cn1ncc2c(N)ncnc21` [SKF-18267], for which the potency estimated from few doses was 382 nM in the test on CAMK2G (CATDS: 7.7542498365532697E-3); 1510 nM with CDK12; 1210 nM with EPHA7 (CATDS: 4.1620084388922602E-3); 877 nM with ERN2 (compound concentrations: 100 nM and 1000 nM (sheet 'Samples'), CATDS: 4.8185865403999398E-3); 766 nM in the test on FES (CATDS: 5.1575309929755304E-3); 1030 nM in the test on MAP3K1. Also, the potency estimated from few doses was 1340 nM in the test with MAP3K4 (compound concentrations: 100 nM and 1000 nM (sheet 'Samples'), CATDS: 4.0015325722358502E-3); 801 nM in the test on MDN1; 1820 nM with NEK1 (CATDS: 3.5725639465568099E-3); 943 nM in the test with PYGL; 2080 nM in the test on RIPK3 (compound concentrations: 100 nM and 1000 nM (sheet 'Samples'), CATDS: 3.42256468250394E-3).

For `O=C1N=C(NCCc2ccc(Cl)cc2)S/C1=C\c1ccc2ncccc2c1` [RO4498479-000], the potency estimated from few doses in the test on FES (CATDS: 7.5853712865523596E-3) is 1210 nM; in the test with GRK6, 1960 nM.

Consider `Cl.NCc1ccc(-c2nc(-c3ccc(Cl)c(O)c3)c(-c3ccncc3)[nH]2)cc1` [SB-476429-A], for which the potency estimated from few doses in the test with RIPK3 (setting [1]) was 1200 nM.

Take `CN(c1ccc(NC(=O)N2CCN(CCCN3CCOCC3)CC2)cc1)c1ccnc(Nc2ccc(CS(C)(=O)=O)cc2)n1.Cl` [GW830899A]: in the test with CAMK2G (CATDS: 3.6233110942478698E-2), the potency estimated from few doses is 457 nM.

Take `CNC(=O)c1ccccc1Nc1nc(Nc2ccc(N3CCOCC3)cc2)ncc1Cl.Cl` [GSK1576028A]: in the test on MAP3K4 (setting [1]), the potency estimated from few doses was 1690 nM.

For `CCn1c(-c2nonc2N)nc2c(-c3ccccc3)ncc(OCCCN)c21.CCn1c(-c2nonc2N)nc2c(-c3ccccc3)ncc(OCCCN)c21.O=C(O)C(F)(F)F.O=C(O)C(F)(F)F` [GSK260205A], the potency estimated from few doses in the test on PRKD1 (compound concentrations: 100 nM and 1000 nM (sheet 'Samples'), CATDS: 2.9847294929188299E-2) is 1340 nM.

`COc1cc(Nc2ncc3c(C)nc(-c4cc5ccccc5[nH]4)n3n2)cc(OC)c1OC` [GW869516X]: the IC50 is 446 nM in the test with CSNK2A1 (read-out: Average, SD, n = 2); 471 nM with CSNK2A1 (read-out: Rep 1); 421 nM with CSNK2A1 (read-out: Rep 2); 319 nM in the test with CSNK2A2 (read-out: Average, SD, n = 2); 135 nM in the test with CSNK2A2 (read-out: Rep 1); 503 nM in the test on CSNK2A2 (read-out: Rep 2).

`Cc1cccc(Nc2nc(N[C@H]3CCCC[C@H]3N)ncc2C(N)=O)c1.Cl` [GSK986310C]: the potency estimated from few doses with ERN2 (setting [1]) is 1400 nM.

On to `CCOC(=O)N1CCC(n2cnc(-c3ccc(F)cc3)c2-c2ccnc(N)n2)CC1` [SB-219952], for which the potency estimated from few doses in the test on EPHA7 (CATDS: 8.0080287869844797E-3) is 1690 nM.

On to `COc1ccc(Nc2ncc(C#N)c(Nc3ccccc3C(N)=O)n2)cc1N1CCN(C)CC1.Cl` [GSK1558669A], for which the potency estimated from few doses with FES (CATDS: 8.0815646455300594E-3) is 387 nM; with MAP3K4 (compound concentrations: 100 nM and 1000 nM (sheet 'Samples'), CATDS: 1.60153050048602E-2), 57.9 nM; with NEK1 (CATDS: 8.9161421311332902E-3), 272 nM; with PLK1 it was 113 nM.
